Assay outcomes (PubChem)
D1 ag = agonists of human D1 dopamine receptor. P21728. HEK293 T-REx D1 cells, calcium flux, agonist mode. activation, % at 2 µM. hit rate 1% among 360,000. AID 504660; also: 0% is about no effect
Target sequence (P21728 whole entry, looked up): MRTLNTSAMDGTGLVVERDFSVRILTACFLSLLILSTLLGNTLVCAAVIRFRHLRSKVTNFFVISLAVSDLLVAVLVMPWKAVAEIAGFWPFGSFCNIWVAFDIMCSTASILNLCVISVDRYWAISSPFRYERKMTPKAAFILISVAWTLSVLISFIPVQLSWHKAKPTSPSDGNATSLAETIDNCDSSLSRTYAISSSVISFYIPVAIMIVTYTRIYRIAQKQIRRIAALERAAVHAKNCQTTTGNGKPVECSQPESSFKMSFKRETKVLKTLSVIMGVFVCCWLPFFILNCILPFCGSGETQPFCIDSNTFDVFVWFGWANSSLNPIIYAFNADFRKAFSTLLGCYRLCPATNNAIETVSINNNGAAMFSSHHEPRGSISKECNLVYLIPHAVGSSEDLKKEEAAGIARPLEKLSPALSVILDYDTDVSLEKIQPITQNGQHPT
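Tetracycline-induced HEK293 TREx D1 cells, force-coupled to calcium signalling, were dye-loaded with a no-wash calcium kit. Compound was pin-added after a 10 s baseline. Fluorescence was read kinetically at 1 cycle/s for 180 s, with calcium rises flagged as agonism.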
D1 potentiator = potentiators of human D1 dopamine receptor; P21728; HEK293 TREx D1 cells, calcium flux, dopamine EC20 potentiation; potentiation, % at 10 µM; hit rate 0.036% among 360,000; AID 504651; in the data active = potentiation above about 30%; also: 0% is about no effect
D1 antag = human D1 dopamine receptor antagonism. AID 504652. HEK293 TREx D1 cells, calcium flux, dopamine EC80; active compounds read low. activity change, negative = inhibition, % at 10 µM. hit rate 3.2% among 360,000; in the data active = activity change below about -30%; also: % is scaled to controls: 0 for no effect and ±100 for the full control effect
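Cells carrying a force-coupled, tetracycline-inducible human D1 receptor report calcium flux. Each well gets a 10 s baseline, compound with 180 s monitoring, then an EC80 dopamine stimulus with a second 180 s kinetic read.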
TRHR ag = agonists of human TRH receptor; P34981; TRHR cells, calcium flux fluo-8, FDSS agonist mode; activation, % at 2 µM; hit rate 0.18% among 360,000; AID 493084; also: 0% is about no effect
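Read-out: compound-evoked intracellular calcium rise in TRHR cells, fluo-8 dye, kinetic FDSS fluorescence at 1 s/cycle following a 10-cycle baseline. Cells cultured overnight before dye loading (30 min–1.5 h, RT).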
TRHR enhancer = allosterically enhances the human TRH receptor. P34981. TRHR cells, fluo-8 calcium fluorescence, EC20 TRH enhancement. enhancement, % at 2 µM. hit rate 0.66% among 360,000. AID 493056; in the data active = enhancement above about 30%; also: 0% is about no effect
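TRHR-expressing cells loaded with fluo-8 calcium dye were read kinetically (ex 480/em 530) during compound addition, then stimulated with an EC20 of TRH (10 nM final). Enhancement of the Gq-mediated intracellular calcium response was scored.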
* hit, by the source's call; / = no result shown. Most compounds without a hit are left out; they make up all but 4.7% or so of the library. Rule as the data show it, unless noted: active = activation above about 30%; inactive = the rest.

SMILES | D1 ag | D1 potentiator | D1 antag | TRHR ag | TRHR enhancer
COc1ccc(OC)c(NC(=O)c2cc3c(=O)oc4ccccc4c3s2)c1 | 3.7 | -0.5 | 3.3 | -0.2 | 0.9
COCCCNS(=O)(=O)c1cc(-c2onc(C)c2C)ccc1OC | 3.3 | -3.0 | 8.0 | -0.5 | 7.8
CCN(Cc1ccccc1)C(=O)Cn1c(=O)n(-c2ccc(Cl)c(Cl)c2)c(=O)c2c(C)c(C(=O)N(C)C)sc21 | 1.0 | -0.8 | -7.0 | -0.3 | -6.2
O=C(NNC(=O)C1CCCC1)c1ccccc1F | 0.6 | -5.8 | -13.3 | -0.6 | 34.6*
CC(C)CCN(C(=O)Cc1ccccc1F)c1c(N)n(Cc2ccccc2)c(=O)[nH]c1=O | 0.8 | -2.8 | -54.6* | 0.8 | 1.4
CCOc1ccc(NC(=O)CC2C(=O)N(c3ccc(C)cc3)C(=O)N2Cc2ccc(OC)cc2)cc1 (centres undefined) | 0.1 | 0.7 | -3.4 | -0.1 | 44.8*
C=C(C(=O)Nc1ccccc1)c1ccc(C)cc1 | 4.2 | 2.8 | -49.2* | -0.5 | 1.8
O=C(Nc1noc2ccccc12)c1ccc(F)cc1 | 3.3 | -0.1 | 3.6 | 0.5 | 46.0*
COc1ccc(/C=N/N=C2\CC3CCC2(C)C3(C)C)cc1O (centres undefined) | 2.7 | -1.2 | 5.6 | 0.3 | 2.5
CCN1C(=O)/C(=C/c2cnn(C)c2C)SC1=S | 2.5 | 3.6 | -31.6* | 0.8 | -4.5
CCN1CCN(c2nnc(-n3cccc3C(=O)NCc3ccccc3OC)s2)CC1 | 2.2 | -5.0 | 4.6 | 0.1 | 2.2
COc1ccc(/C=N/NC(=O)c2cccc([N+](=O)[O-])c2)cc1OC(=O)c1ccccc1 | -2.4 | -5.0 | -9.1 | 0.4 | -1.2
Cc1ccc(C(NC(=O)N2CCOCC2)=C(Cl)Cl)cc1F | -0.6 | -2.0 | -37.3* | -2.6 | 1.8
CC(C(=O)Nc1ncc([N+](=O)[O-])s1)N1C(=O)c2ccccc2S1(=O)=O (centres undefined) | 3.7 | -3.6 | -35.1* | 0.7 | 1.3
Cc1cccc(C(=O)Nc2cc(-c3ccccc3F)nn2-c2ccccc2)c1 | -0.4 | 3.6 | 5.5 | 0.3 | -3.6
CC1=NN(Cc2ccccc2)C(=O)C1 | -1.5 | -12.7 | -36.5* | -0.6 | 3.4
COc1ccc(C2N3CC4(C)CN2CC(C)(C3)C4)cc1OC (centres undefined) | 1.8 | 4.2 | -35.6* | 0.2 | 6.3
COC(=O)c1c(NC(=O)CN2C(=O)C(=O)N(C(C)C)C2=O)sc(C)c1C | -0.3 | -3.4 | -37.1* | -0.1 | -1.9
COc1ccc(-c2cc3ccc(O)c(CN4CCC(C)CC4)c3oc2=O)cc1OC | 13.3 | 0.2 | -1.4 | 1.0 | -3.6
NCCc1nc2cccnc2n1-c1ccccc1 | -0.4 | -0.3 | 17.6 | -0.1 | 6.5
CC1(C)O[C@@H]2[C@H](O1)[C@@H](COS(=O)(=O)O)O[C@H]2n1cnc2c(N)ncnc21 | 3.0 | -4.1 | -30.9* | -0.1 | 1.9
COc1ccccc1Nc1nn2c(=O)c3ccc(C(=O)NCCC4=CCCCC4)cc3nc2s1 | -0.7 | -0.9 | 1.5 | 0.2 | 0.0
CCc1ccc(C(=O)C(C)OC(=O)CNS(=O)(=O)c2ccc(C)cc2)cc1 (centres undefined) | 32.0* | -2.6 | 4.9 | -0.7 | 1.8
COc1ccccc1Oc1ccc(S(=O)(=O)NCc2ccccn2)cc1 | 13.9 | -8.2 | -54.3* | -0.4 | 6.0
CS(=O)(=O)N1CCN(C(=O)c2ccncc2)CC1 | 2.3 | 3.9 | -8.9 | 0.1 | -1.0
SMILES | D1 ag | D1 potentiator | D1 antag | TRHR ag | TRHR enhancer
Cc1cccc(/C=C2\Sc3ccc(C(=O)N4CCOCC4)cc3N(C)C2=O)c1 | 5.3 | 5.3 | -8.7 | -0.5 | 0.4
CCc1ccc(CNc2ncnc3onc(-c4ccc(Cl)cc4)c23)cc1 | 8.3 | -2.4 | 13.1 | 1.5 | 1.2
CCOC(=O)c1cc(C)sc1/N=C/C1C(=O)CC(C)(C)CC1=O | -1.5 | -7.9 | -6.2 | 0.2 | -3.3
CCn1cc2nc(SCc3cccc(C(F)(F)F)c3)n(Cc3ccc(Cl)cc3)c(=O)c2n1 | 8.4 | -4.5 | 34.1 | 2.1 | -5.9
CCC(NC(=S)NCc1ccc(F)cc1)c1ccc(C)cc1 (centres undefined) | 59.8* | -1.1 | -2.7 | 3.8 | -2.4
COc1ccc(NC(=O)c2ccc(-c3ccccc3)cc2)cc1S(=O)(=O)N1CCOCC1 | 6.2 | -5.1 | -30.2* | 0.5 | -4.1
CC(=O)c1c(C)[nH]c(C(=O)OCC(=O)c2c[nH]c3ccccc23)c1C | 4.1 | -3.1 | -30.6* | 0.2 | -1.3
Cc1nn(Cc2ccccc2Cl)c(C)c1NC(=O)/C=C/c1cnn(C)c1 | 1.6 | -3.4 | -8.1 | -0.3 | 6.7
O=C(Nc1ccccc1)c1cccc(S(=O)(=O)Nc2cccc(F)c2)c1 | 16.0 | -0.7 | -40.1* | 0.4 | -7.2
COc1cc(-c2cc(C(=O)O)c3c(OC)c(OC)c(OC)cc3n2)ccc1O | 1.1 | -8.2 | -50.3* | 0.6 | 0.4
COc1ccc(OCc2ccc(C(=O)NN)cc2)cc1 | 0.7 | 0.9 | -42.4* | 0.8 | 2.2
CCCC[C@]12Cc3cc(C#N)ccc3C(O1)c1c(cc(C)n(Cc3ccccc3)c1=O)O2 | -0.1 | 0.3 | 8.1 | 0.3 | 22.4
CCc1ccc(S(=O)(=O)c2nnn3c2nc(N(CC)Cc2ccccc2)c2cc(Cl)ccc23)cc1 | -0.5 | -0.6 | -1.2 | 0.3 | -6.9
Cc1ccc(C)c(N2CCN(C(=O)c3cc(C)nc4c3c(C)nn4-c3cccc(F)c3)CC2)c1 | 7.8 | 9.7 | -26.6 | -2.0 | 7.1
CCN(CC)S(=O)(=O)c1cc(C)c(C)cc1OCC(=O)NC1CCCC1 | -0.2 | -16.1 | -34.5* | -0.6 | 2.2
O=S(=O)(c1ccc(F)cc1)N1CCN(c2nc(-c3ccccc3)nc3cc(Cl)ccc23)CC1 | 6.2 | 5.6 | -5.7 | -0.2 | -2.3
CCc1cccc(NC(=O)C(Cc2ccccc2)NS(=O)(=O)c2cccs2)c1 (centres undefined) | 5.3 | 0.1 | 12.5 | 0.2 | 2.6
N#Cc1cc2c(nc1SCc1cccc(Cl)c1)CCCCC2 | 1.7 | -2.5 | -38.9* | 0.0 | 1.5
COc1ccc(OC)c(/C=N/N=C(\N)c2nonc2N)c1 | 1.5 | -2.8 | -30.3* | -0.3 | -5.0
CCCCNC(=O)c1sc(=S)n2c1[nH]c(=O)c1ccccc12 | 30.3* | -8.4 | -16.4 | 5.3 | 2.0
Cc1cccc2sc(N(Cc3cccnc3)C(=O)CCc3ccccc3)nc12 | 56.2* | 6.2 | / | -0.6 | 12.4
COc1ccc(NC(=O)c2sc3nc(-c4ccc(OC)cc4)cc(C(F)(F)F)c3c2N)cc1 | 11.1 | -1.4 | -9.3 | 4.5 | 9.4
Nc1nonc1C(=O)NCCNCc1cc(Br)ccc1OCc1ccccc1F | 31.1* | -7.5 | -10.1 | 0.0 | 2.0
Cc1ccc(-c2nnc(Nc3ccc(C(N)=O)cc3)c3ccccc23)cc1S(N)(=O)=O | 3.8 | 1.6 | 6.0 | 1.3 | -7.3
Oc1ccc(-c2nc3ccccc3s2)c(O)c1 | 0.9 | -2.4 | -36.8* | -0.5 | 2.5
